Results published in PubChem BioAssay AID720513 (Broad Institute, 2013).
About 480 (23%) of roughly 2,100 compounds were called active. Roughly 5% stayed inconclusive and do not appear here.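 The calls were made as follows: active = fitted curve reaches 40% activation at or below the top valid concentration, in every replicate test; inconclusive = replicate tests disagree on the call; inactive = the rest, including activity in the opposite direction.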 Not all results are given here. Entries with a potency or affinity are not part of this list.

Experiment: PGC1a acetylation increase, cellular AlphaLISA – cell-based, cherry-picked samples, set 6, dose response (AID 720513);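 also: cells made to overexpress flag tagged PGC1a plus GCN5 acetyltransferase by viral infection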
Settings: U2OS PGC1a acetylation AlphaLISA, overnight, 0 = neutral, -100 = inhibitor control; series mostly up to 19.5 µM

outcome, inactive:
O=C(NNS(=O)(=O)c1ccc(F)cc1)c1ccc(S(=O)(=O)N2CCCCC2)cc1, N#CC1(NC(=O)Cn2ncc(Cl)c(Cl)c2=O)CCCCC1, C#CCN(C[C@@H]1[C@@H](OC(=O)NCCCCCC)[C@@H](OC(=O)NCCCCCC)Cn2c(=O)ccc(=O)n21)S(=O)(=O)c1ccc(C)cc1, CO[C@H]1CN(C)C(=O)c2ccc(NS(=O)(=O)c3ccccc3)cc2OC[C@H](C)N(C(=O)NC(C)C)C[C@@H]1C, O=C(Cn1cc(C(F)(F)F)ccc1=O)Nc1cc(S(=O)(=O)N2CCOCC2)ccc1Cl, CCN(CC)c1ccc(S(=O)(=O)N2CCOCC2)cc1NC(=O)Cn1nc(C)c([N+](=O)[O-])c1C, O=C(Nc1cc(S(=O)(=O)N2CCOCC2)ccc1Cl)c1cc([N+](=O)[O-])ccc1Cl, CCN(CC)S(=O)(=O)c1ccc(C(=O)Nc2cc(S(=O)(=O)N3CCOCC3)ccc2O)cc1, Cc1nn(CCCC(=O)O)c(C)c1[N+](=O)[O-], CCC(=O)NC1(Cc2ccc(O)cc2)CCCCC1, COCCNC(=O)CN(C(=O)CCC(=O)Nc1ccccn1)c1ccc(OC)cc1, CCN(CC)CCNc1ccc(C)c2sc3ccc(O)cc3c(=O)c12, Cc1cccc(CCN(CC(=O)NC(C)(C)C)C(=O)c2csnn2)c1, C[C@@H]1CN([C@@H](C)CO)S(=O)(=O)c2ccc(C3=CCCCC3)cc2O[C@H]1CN(C)C, Cc1ccc(S(=O)(=O)N(C)C[C@@H]2Oc3cc(C#Cc4ccncc4)ccc3S(=O)(=O)N([C@@H](C)CO)C[C@H]2C)cc1, COc1ccc(S(=O)(=O)N(C)C[C@@H]2Oc3cc(C#CC4CC4)ccc3S(=O)(=O)N([C@H](C)CO)C[C@H]2C)cc1, Cc1ccc(S(=O)(=O)N(C)C[C@@H]2Oc3cc(C#Cc4ccncc4)ccc3S(=O)(=O)N([C@H](C)CO)C[C@H]2C)cc1, Cc1ccc(S(=O)(=O)N(C)C[C@H]2Oc3cc(C#Cc4ccncc4)ccc3S(=O)(=O)N([C@H](C)CO)C[C@H]2C)cc1, C[C@H]1CN([C@@H](C)CO)S(=O)(=O)c2ccc(C3=CCCC3)cc2O[C@@H]1CN(C)C, COc1ccc(S(=O)(=O)N(Cc2cc3ccc(OC)cc3[nH]c2=O)CC2COCCO2)cc1 (stereo not drawn), Cn1c2c(c(=O)n(C)c1=O)C(c1cccc(F)c1)C(C#N)=C(N)O2 (stereo not drawn), Cc1ccc(S(=O)(=O)N(C)C[C@H]2Oc3ccc(NC(=O)CCC(F)(F)F)cc3C(=O)N([C@H](C)CO)C[C@@H]2C)cc1, CCOC(=O)c1ccc(N2C(=O)CC(N3CCC(O)(c4ccc(Br)cc4)CC3)C2=O)cc1 (stereo not drawn), Cn1ncc2c(O/N=C(\N)c3ccc(C(F)(F)F)cc3)ncnc21, CC(C)OC(=O)CSc1nc2cccnc2n1-c1ccc(F)cc1, CCOC(=O)CSc1nc2cc3c(cc2cc1C#N)OCCO3, O=C(/C=C/c1ccc(F)cc1)NNC(=O)CCN1CCN(Cc2ccccc2)CC1, Cc1[nH]c(=O)c(C(=O)/C=C/c2ccccc2)c2c1CCCC2, CC(=O)N1CCN(C(C)=O)C1c1ccccc1, O=S(=O)(Nc1ccccn1)c1ccc(-n2cccn2)cc1, CC1CCN(C(=O)COC(=O)c2ccc(Br)o2)CC1, CCOc1ccc(S(=O)(=O)N(C)c2ccc(OCC(=O)N3c4ccc(C)cc4C4CN(C)CCC43)cc2)cc1 (stereo not drawn), COc1ccc(OC)c(CNS(=O)(=O)c2cc(-c3cc(C)no3)ccc2OC)c1, CN(C[C@H]1N[C@@H](CO)[C@@H]1c1ccc(C2=CCCC2)cc1)C(=O)c1ccc(F)cc1, CN1OC[C@@H]2CN(S(=O)(=O)c3cccc4ccccc34)[C@H](c3ccc(N4CCCCC4)cc3)C[C@@H]21, Cc1cc(C)nc(N2CCC(C(=O)NCc3ccco3)CC2)n1, CC(C)CC(OC(=O)c1cccs1)C(=O)NCc1ccco1 (stereo not drawn), Cc1ccc(C)n1-c1ccc(-c2nnco2)cc1, COc1ccc2c3c([nH]c2c1)[C@@H](CO)N(C(=O)c1ccccc1)CC31CCN(S(=O)(=O)c2cccs2)CC1, COc1ccc2c3c(n(C)c2c1)[C@H](CO)NCC31CCN(Cc2cc(-c3ccccc3)on2)CC1, CCN(CC)Cc1c(O)ccc2c([N+](=O)[O-])c(C)n(-c3ccc(OC)cc3)c12, CCOC(=O)CN1C(=O)C(Sc2n[nH]c(-c3ccc(C)cc3)n2)CCc2ccccc21 (stereo not drawn), O=C1c2ccc(-c3ccc4c(c3)C(=O)N(CCCO)C4=O)cc2C(=O)N1CCCO, CNC[C@H]1Oc2ncc(C#CC3CCCCC3)cc2C(=O)N([C@H](C)CO)C[C@H]1C, O=C(Cn1cnc2c(nnn2Cc2ccc(Cl)cc2)c1=O)c1ccccc1, COc1cccc(OCc2nnc(SCC(=O)OCc3ccccc3)o2)c1, COc1ccc(CN(C)C[C@@H]2Oc3ccc(NS(=O)(=O)c4c(C)noc4C)cc3C(=O)N([C@H](C)CO)C[C@H]2C)cc1, Cc1cc(C)cc(N(CC(=O)Nc2c(C)n(C)n(-c3ccccc3)c2=O)S(C)(=O)=O)c1, C[C@@H]1CN([C@H](C)CO)C(=O)CCCn2nncc2CO[C@H]1CN(C)S(=O)(=O)c1cn(C)cn1, CN(Cc1ccccc1)C(=O)c1ccc2c(c1)NC(=O)C(N1CCOCC1)S2 (stereo not drawn), CCCOc1ccccc1C1C(C(=O)OC)=CN(C(C)C)C=C1C(=O)OC, CN(c1cccc(NS(=O)(=O)c2cccs2)c1)S(C)(=O)=O, CC(=O)c1ccccc1-c1csc2ncnc(Sc3nnnn3C)c12, CCn1c(CNc2ccc(C)cc2)nnc1SCC(N)=O, Cc1[nH]nc2ncc(C(=O)c3ccccc3O)cc12, Cn1c(SCc2ccon2)nc2ccccc2c1=O, CNC[C@@H]1OCCCC[C@H](C)Oc2ccc(NS(=O)(=O)c3cccs3)cc2C(=O)N([C@H](C)CO)C[C@@H]1C, Cc1noc(C)c1NC(=O)N(C)C[C@@H]1OCCCC[C@@H](C)Oc2ccc(N(C)C)cc2C(=O)N([C@@H](C)CO)C[C@H]1C, CCCOc1ccc(/C=C/C(=O)O)cc1OC, COc1ccc(C(=C(CC(=O)O)C(=O)OC(C)(C)C)c2cc(OC)c(OC)c(OC)c2)cc1OC, CN(C)C(=O)C[C@H]1CC[C@H](NC(=O)C2CCC2)[C@@H](CO)O1, COc1ccc2cc3c(N)nn(C(=O)c4ccccc4Cl)c3nc2c1, CCc1c(C)nc(SCC(=O)Nc2ccc3c(c2)OCCO3)[nH]c1=O, COc1ccc(NCc2nnc(SCC(=O)Nc3cc(C)cc(C)c3)o2)cc1, CCN1C(=O)c2cccc3c(S(=O)(=O)Nc4ccccn4)ccc1c23, Cc1ccc(O)c(NC(=O)c2ccc3c(c2)C(=O)N(CC(C)C)C3=O)c1, CCN1CCN(C(=O)c2c(-c3c(F)cccc3Cl)noc2C)CC1, C[C@H](CO)N1C[C@H](C)[C@H](CN(C)C(=O)NC2CCCCC2)Oc2cc(C#Cc3ccc(F)cc3)ccc2S1(=O)=O, Nc1ccccc1-c1ccn[nH]1, CC1=NN(C(=O)c2ccc(C)cc2)C(O)(C(F)(F)OC(F)(F)F)C1 (stereo not drawn), O=C(c1ccco1)N1N=C(c2ccc(Cl)cc2)CC1(O)C(F)(F)F (stereo not drawn), COc1ccc(-c2ccc(CCC(=O)O)n2NC(=O)c2ccc(C(C)(C)C)cc2)cc1, COc1ccc(C(C)(O)c2nc(-c3cccc(O)c3)cs2)cc1 (stereo not drawn), O=C(Nc1ccc(F)cc1)N[C@H]1C=C[C@H](CC(=O)N2CCCCC2)O[C@H]1CO, CCSc1ccccc1C(=O)NCCCn1ccnc1, COc1cccc(-c2cc(C(=O)NCCCn3ccnc3)no2)c1, Cc1ccccc1-c1nc(C(=O)NCC2CCCO2)cc2c1[nH]c1ccccc12 (stereo not drawn), C[C@@H]1CN([C@@H](C)CO)S(=O)(=O)c2ccc(-c3ccc(F)cc3)cc2O[C@H]1CN(C)C(=O)C1CCCCC1, C#CCN(C[C@@H]1[C@@H](OC(=O)NC2CCCC2)[C@@H](OC(=O)NC2CCCC2)Cn2c(=O)ccc(=O)n21)S(=O)(=O)c1ccc(C)cc1, O=C1N(Cc2ccccc2)Cc2ccccc2[C@@H]2OC(c3ccc(OCCCO)cc3)=N[C@]12Cc1ccccc1, CCCC#Cc1ccc2c(c1)O[C@@H](CN(C)C(=O)C1CC1)[C@@H](C)CN([C@@H](C)CO)S2(=O)=O, COC(c1ccccc1)c1nnc(CCC(=O)N(C)C(C2CC2)C2CC2)o1 (stereo not drawn), COCC(=O)NCc1nc2ccccc2n1Cc1ccccc1F, COCCNC(=O)C(c1ccc(F)cc1)N(Cc1ccco1)C(=O)CCC(=O)Nc1nccs1 (stereo not drawn), COc1ccc2cc3cc(C(=O)NCc4cccs4)oc3nc2c1, CCCCn1nc(NC(=O)c2cccs2)c2cc3ccccc3nc21, CN(C)c1ccc(C(=O)NC2(N3CCC3=O)CCCC2)cc1, CCOC(=O)N1CCN(C(=O)c2cc(Cl)c(Cl)cc2C(=O)O)CC1, Clc1ccc(CSc2nnc(-c3cccnc3)n2Cc2ccco2)c(Cl)c1, CCOC(=O)C1=C(C)N=c2s/c(=C\c3cccc(OCC(=O)O)c3)c(=O)n2C1c1ccccc1OC (stereo not drawn), C[C@@H]1CN([C@H](C)CO)C(=O)c2cc(NC(=O)Cc3ccccc3)ccc2O[C@@H]1CN(C)Cc1ccncc1, C[C@H]1CN([C@@H](C)CO)C(=O)c2cccc(NC(=O)C3CCCCC3)c2O[C@H]1CN(C)Cc1ccc(C(=O)Nc2ccccc2N)cc1, COc1ccc(CN(C)C[C@H]2Oc3c(NC(=O)CCCCCC(=O)Nc4ccccc4N)cccc3C(=O)N([C@H](C)CO)C[C@@H]2C)cc1, Cc1noc(C)c1NC(=O)Nc1cccc2c1O[C@H](CN(C)Cc1ccc(Oc3ccccc3)cc1)[C@H](C)CN([C@@H](C)CO)C2=O, Cc1noc(C)c1S(=O)(=O)Nc1cccc2c1O[C@@H](CN(C)Cc1ccncc1)[C@@H](C)CN([C@@H](C)CO)C2=O, C[C@H](CO)N1C[C@H](C)[C@@H](CN(C)Cc2ccc(C(F)(F)F)cc2)Oc2ccc(NS(=O)(=O)c3ccc(F)cc3)cc2C1=O, C[C@@H]1CN([C@H](C)CO)C(=O)c2cc(NS(=O)(=O)c3ccc(F)cc3)ccc2O[C@H]1CN(C)Cc1ccc(C(F)(F)F)cc1, C[C@H](CO)N1C[C@H](C)[C@H](CN(C)Cc2ccc(C(=O)Nc3ccccc3N)cc2)Oc2c(NC(=O)c3cnccn3)cccc2C1=O
